As usually defined, the AC50 is the concentration giving half of the maximal activity seen.

For five compounds, outcome and AC50 results are on record in PubChem BioAssay (EPA / NIEHS).

Assay [1] can be described thus: ATG_Hpa5_TRANS: Attagene TRANS-FACTORIAL HepG2 Assay for human GAL4-Hpa5 Hepatocyte Transcription Factor Basal Promoter (AID 2282975; active = hit-call score of the fitted dose curve at least 0.9, where 1 is the maximum;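 also: hits are increases in reporter mRNA over DMSO baseline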). The conditions noted are these: HepG2 Attagene GAL4-Hpa5 transcription reporter. In short, it runs like this:
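Basal-promoter GAL4 background control within the HepG2 trans-factorial panel of transiently transfected reporter units. Reporter mRNA is measured 24 h after dosing by RT-PCR and capillary electrophoresis, fitted for gain of signal versus DMSO.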

The target in assay [2] is Glucocorticoid receptor (Homo sapiens) (UniProt P04150). Description: ATG_GR_TRANS: Attagene TRANS-FACTORIAL HepG2 Assay for human Glucocorticoid Receptor (GR) (AID 2282978; active = hit-call score of the fitted dose curve at least 0.9, where 1 is the maximum;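 also: activators score as hits since higher reporter transcript over DMSO is fitted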). Conditions: HepG2 Attagene TRANS GR reporter, mRNA transcription. In short, it runs like this: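 Multiplexed TRANS reporter system, HepG2; 24 h exposure; RNA → oligo(dT) RT → reporter-specific PCR → 6-FAM primer extension → HpaI cut → CE fluorescence. Gain-of-signal vs DMSO.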

Assay [3] has as its target Bile acid receptor (Homo sapiens) (UniProt Q96RI1). Description: ATG_FXR_TRANS: Attagene TRANS-FACTORIAL HepG2 Assay for Farnesoid X Receptor (FXR) (AID 2282979; active = hit-call score of the fitted dose curve at least 0.9, where 1 is the maximum;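 also: hits raise reporter mRNA above DMSO so AC50 marks FXR activation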). Conditions: HepG2 Attagene TRANS FXR-GAL4 reporter transcription. The essentials:
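Reporter transcripts from transfected HepG2 cells were measured 24 h after dosing, using RT-PCR with capillary electrophoresis of 6-FAM-labelled fragments. The read-out reflects activity of exogenous FXR-Gal4 chimera on GAL4-UAS units, with induction relative to DMSO.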

The target of assay [4] is Oxysterols receptor LXR-alpha (Homo sapiens) (UniProt Q13133). As to the kind of experiment: ATG_LXRa_TRANS: Attagene TRANS-FACTORIAL HepG2 Assay for human Liver X Receptor alpha (LXRa) (AID 2282980; active = hit-call score of the fitted dose curve at least 0.9, where 1 is the maximum). Conditions: HepG2 Attagene TRANS reporter, LXRa transactivation. The essentials:
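Chemical-induced reporter mRNA measured by RT-PCR with fluorescent labelling and capillary electrophoresis after 24 h dosing of transiently transfected HepG2 cells expressing exogenous NR-Gal4 chimeras; increases scored against DMSO baseline.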

Assay [5] deals with Oxysterols receptor LXR-beta (Homo sapiens) (UniProt P55055). Description: ATG_LXRb_TRANS: Attagene TRANS-FACTORIAL HepG2 Assay for human Liver X Receptor beta (LXRb) (AID 2282981; active = hit-call score of the fitted dose curve at least 0.9, where 1 is the maximum). Conditions: HepG2 Attagene TRANS GAL4-LXRb reporter, mRNA. The essentials: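 HepG2 cells transiently transfected with GAL4-UAS reporter units for chimeric NR-Gal4 proteins, dosed for 24 h. Reporter transcripts measured by RT-PCR and capillary electrophoresis; gain-of-signal fitting relative to DMSO.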

The target of assay [6] is Hepatocyte nuclear factor 4-alpha (Homo sapiens) (UniProt P41235). Description: ATG_HNF4a_TRANS: Attagene TRANS-FACTORIAL HepG2 Assay for human Hepatocyte Nuclear Factor 4 alpha (HNF4a) (AID 2282982; active = hit-call score of the fitted dose curve at least 0.9, where 1 is the maximum). The conditions noted are these: HepG2 HNF4a transactivation reporter, mRNA readout. In short, it runs like this:
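HepG2 cells transiently transfected with HNF4a-Gal4 chimera and GAL4-UAS reporter units, dosed for 24 h. Reporter mRNA measured by RT-PCR, fluorescent primer extension and capillary electrophoresis; gain-of-signal fitted relative to DMSO.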

Assay [7] has as its target Nuclear receptor subfamily 4 group A member 2 (Homo sapiens) (UniProt P43354). As to the kind of experiment: ATG_NURR1_TRANS: Attagene TRANS-FACTORIAL HepG2 Assay for human Nuclear Receptor Related Protein 1 (NURR1) (AID 2282985; active = hit-call score of the fitted dose curve at least 0.9, where 1 is the maximum). The conditions noted are these: HepG2 Attagene TRANS reporter, mRNA readout. The essentials:
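HepG2 cells transiently transfected with NURR1-Gal4 chimera and GAL4-UAS reporter units; after 24 hr compound exposure, reporter mRNA quantified by RT-PCR and capillary electrophoresis; gain of signal fitted against DMSO.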

In assay [8] the target is Transcriptional activator Myb (Homo sapiens) (UniProt P10242). Description: ATG_Myb_CIS: Attagene CIS-FACTORIAL HepG2 Assay for human Myeloblastosis (Myb) Proto-Oncogene Transcription Factor (AID 2282986). The conditions noted are these: HepG2 Attagene CIS-FACTORIAL Myb reporter transcription; actives raise or lower the signal. In short, it runs like this:
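Endogenous transcription factor activity at a Myb-responsive cis element is reported in human liver HepG2 cells after 24 h chemical treatment. Reporter mRNA is detected by RT-PCR and capillary electrophoresis fluorescence, with DMSO as baseline.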

For assay [9], the target named is Nuclear respiratory factor 1 (Homo sapiens) (UniProt Q16656). Description: ATG_NRF1_CIS: Attagene CIS-FACTORIAL HepG2 Assay for human Nuclear Respiratory Factor 1 (NRF1) Orphan Gene (AID 2282987). The conditions noted are these: HepG2 NRF1 cis-element reporter, Attagene multiplex; actives raise or lower the signal. In short, it runs like this:
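Human hepatoma HepG2 cells carrying transfected promoter-regulated reporter units were incubated with test chemicals for 24 h. Reporter transcripts were measured by RT-PCR plus capillary electrophoresis, and endpoints derived by bidirectional fitting with DMSO as baseline.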

Assay [10] in a line: ATG_NFI_CIS: Attagene CIS-FACTORIAL HepG2 Assay for human Nuclear Factor I (NFI) (AID 2282989). The conditions noted are these: HepG2 cis-regulatory reporter, NFI response element transcription; actives raise or lower the signal. The essentials:
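Transfected HepG2 liver cells, exposed 24 h, supplied total RNA for oligo(dT) reverse transcription and reporter-specific PCR. Labelled, HpaI-cut fragments were sized by capillary electrophoresis; DMSO set the baseline for bidirectional fitting.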

In assay [11] the target is Myc proto-oncogene protein (Homo sapiens) (UniProt P01106). Description: ATG_Myc_CIS: Attagene CIS-FACTORIAL HepG2 Assay for human Myelocytomatosis (Myc) Proto-Oncogene Transcription Factor (AID 2282990). Conditions: HepG2, Attagene cis-reporter transcription factor activity; actives raise or lower the signal. The essentials:
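Fluorescence intensity of reporter-specific cDNA fragments, separated by capillary electrophoresis, gives the signal. Transfected HepG2 cells carrying cis-promoter reporter constructs are incubated with compound for 24 h; DMSO serves as baseline.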

Assay [12] in a line: ATG_NF_kB_CIS: Attagene CIS-FACTORIAL HepG2 Assay for human Nuclear Factor Kappa B (NF-kB) (AID 2282991). The conditions noted are these: HepG2 Attagene cis-factorial NF-kB reporter mRNA; actives raise or lower the signal. In short, it runs like this: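 Multiplexed cis-reporter assay in transiently transfected HepG2. 24 h treatment; RNA isolated, RT-PCR, labelled fragments resolved by CE. DMSO baseline.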

Assay [13] in a line: ATG_NRF2_ARE_CIS: Attagene CIS-FACTORIAL HepG2 Assay for human Nuclear Factor Erythroid 2 Related Factor 2 (NFR2) response to Antioxidant Response Elements (ARE) (AID 2282992).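 As to AC50: reporter mRNA level measured by RT-PCR and capillary electrophoresis fluorescence.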 The conditions noted are these: HepG2 Attagene ARE/NRF2 reporter, transcription factor activity; actives raise or lower the signal. In short, it runs like this:
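HepG2 cells transiently transfected with multiplexed cis-regulated reporter transcription units measure endogenous transcription factor activity. Reporter mRNA at 24 h is quantified by RT-PCR, fluorescent labelling and capillary electrophoresis, with bidirectional fitting relative to DMSO.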

A short description of assay [14]: ATG_Oct_MLP_CIS: Attagene CIS-FACTORIAL HepG2 Assay for human Octamer-Binding Transcription Factor (Oct) (AID 2282993). Conditions: HepG2 Attagene cis-factorial Oct reporter, mRNA; actives raise or lower the signal. The essentials: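 Using HepG2 cells bearing transfected cis-reporter constructs, mRNA induction was read after 24 h by fluorescent RT-PCR and capillary electrophoresis, with DMSO defining baseline for gain- or loss-of-signal fits.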

Assay [15] is described as follows: BSK_3C_TissueFactor: BioMAP Diversity Plus: 3C Assay for Tissue Factor Biomarker Activity (AID 2282997). The conditions noted are these: BioMAP 3C HUVEC, tissue factor biomarker readout; actives raise or lower the signal. The essentials:
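Dosing of human umbilical vein endothelial cells preceded a 24 h incubation. Tissue Factor was then read by ELISA, with increases and decreases both scored relative to DMSO controls.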

A short description of assay [16]: BSK_3C_uPAR: BioMAP Diversity Plus: 3C Assay for Urokinase-type plasminogen activator receptor (uPAR) Biomarker Activity (AID 2282998). Conditions: BioMAP 3C HUVEC, uPAR biomarker ELISA; actives raise or lower the signal. The essentials:
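In this endothelial cell-based assay, human umbilical vein primary cells were treated with chemicals and harvested at 24 h. uPAR was quantified using ELISA, with gains or losses fitted relative to DMSO controls.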

Assay [17] is described as follows: BSK_3C_VCAM1: BioMAP Diversity Plus: 3C Assay for Vascular cell adhesion molecule 1 (VCAM1) Biomarker Activity (AID 2282999). The conditions noted are these: BioMAP 3C HUVEC, VCAM1 ELISA, cytokine-stimulated; actives raise or lower the signal. In short, it runs like this:
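Human umbilical vein endothelial cells (3C system), biomarker read by ELISA 24 h after dosing; bidirectional fit against DMSO baseline. Cytotoxicity tracked by SRB total-protein staining in parallel cultures at biomarker time.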

In assay [18] the target is Cellular tumor antigen p53 (Homo sapiens) (UniProt P04637). Description: ATG_p53_CIS: Attagene CIS-FACTORIAL HepG2 Assay for human p53 Transcription Factor (AID 2282994). The conditions noted are these: HepG2 p53 cis-element reporter, Attagene mRNA; actives raise or lower the signal. The essentials:
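HepG2 cells transiently transfected with multiplexed cis-regulated reporter transcription units read endogenous TF activity. After 24 h compound exposure, reporter mRNA was quantified by RT-PCR, fluorescent labelling, HpaI digestion and capillary electrophoresis; bidirectional fits versus DMSO baseline.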

The nature of assay [19]: ATG_GAL4_TRANS: Attagene TRANS-FACTORIAL HepG2 Assay for GAL4 (Internal Marker) (AID 2282976; active = hit-call score of the fitted dose curve at least 0.9, where 1 is the maximum). Conditions: HepG2 Attagene TRANS GAL4 internal marker reporter. The essentials:
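In transfected human HepG2 liver cells dosed 24 h, GAL4 reporter mRNA serves as a baseline marker. Detection by RT-PCR with fluorescent capillary electrophoresis, activity fitted upward relative to DMSO.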

The structures appear in SMILES notation. Records with an inconclusive call do not appear. Calls of active or inactive are those of the source. The calls were made as follows, unless noted: active = hit-call score of the fitted dose curve at least 0.9, where 1 is the maximum; inactive = score below 0.9.

Hepatocyte nuclear factor 4-alpha (Homo sapiens), sequence (P41235 whole entry, looked up, the tested form may be a part): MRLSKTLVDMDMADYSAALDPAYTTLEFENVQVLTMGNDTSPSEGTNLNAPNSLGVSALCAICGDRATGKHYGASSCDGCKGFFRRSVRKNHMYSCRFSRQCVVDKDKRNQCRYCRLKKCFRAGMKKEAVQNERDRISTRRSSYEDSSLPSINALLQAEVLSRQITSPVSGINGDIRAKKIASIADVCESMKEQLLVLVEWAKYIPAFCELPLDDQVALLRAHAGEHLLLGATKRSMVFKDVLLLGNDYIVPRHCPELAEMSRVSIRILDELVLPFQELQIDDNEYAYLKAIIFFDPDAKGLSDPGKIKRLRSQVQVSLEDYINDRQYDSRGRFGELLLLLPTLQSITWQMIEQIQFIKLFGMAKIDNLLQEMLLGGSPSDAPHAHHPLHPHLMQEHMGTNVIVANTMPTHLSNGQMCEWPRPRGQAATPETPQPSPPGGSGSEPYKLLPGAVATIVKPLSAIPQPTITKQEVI
Nuclear respiratory factor 1 (Homo sapiens), sequence (Q16656 whole entry, looked up): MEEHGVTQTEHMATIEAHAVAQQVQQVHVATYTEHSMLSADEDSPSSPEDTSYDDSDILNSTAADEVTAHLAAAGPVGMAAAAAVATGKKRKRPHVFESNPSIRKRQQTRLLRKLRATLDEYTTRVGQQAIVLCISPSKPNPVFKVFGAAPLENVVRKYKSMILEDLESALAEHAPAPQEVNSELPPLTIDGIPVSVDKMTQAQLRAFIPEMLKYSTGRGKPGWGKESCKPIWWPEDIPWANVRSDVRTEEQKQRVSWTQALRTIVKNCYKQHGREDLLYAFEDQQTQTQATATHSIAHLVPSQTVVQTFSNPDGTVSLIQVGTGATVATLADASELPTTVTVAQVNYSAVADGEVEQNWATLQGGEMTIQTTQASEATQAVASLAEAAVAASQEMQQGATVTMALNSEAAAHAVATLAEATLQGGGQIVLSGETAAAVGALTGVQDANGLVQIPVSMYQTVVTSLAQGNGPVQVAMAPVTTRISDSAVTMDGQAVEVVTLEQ
Cellular tumor antigen p53 (Homo sapiens), sequence (P04637 whole entry, looked up): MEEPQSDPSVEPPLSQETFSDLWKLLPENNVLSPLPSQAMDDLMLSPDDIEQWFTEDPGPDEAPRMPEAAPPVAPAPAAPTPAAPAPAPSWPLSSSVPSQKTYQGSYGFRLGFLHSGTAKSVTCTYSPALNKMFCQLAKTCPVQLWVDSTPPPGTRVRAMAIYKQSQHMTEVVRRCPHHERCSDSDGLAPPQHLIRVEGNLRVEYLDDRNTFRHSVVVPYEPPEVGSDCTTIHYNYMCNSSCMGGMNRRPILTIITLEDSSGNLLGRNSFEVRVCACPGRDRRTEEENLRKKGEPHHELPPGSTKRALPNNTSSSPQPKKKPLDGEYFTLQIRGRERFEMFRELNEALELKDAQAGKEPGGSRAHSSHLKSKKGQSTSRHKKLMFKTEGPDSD
Bile acid receptor (Homo sapiens), sequence (Q96RI1 whole entry, looked up, the tested form may be a part): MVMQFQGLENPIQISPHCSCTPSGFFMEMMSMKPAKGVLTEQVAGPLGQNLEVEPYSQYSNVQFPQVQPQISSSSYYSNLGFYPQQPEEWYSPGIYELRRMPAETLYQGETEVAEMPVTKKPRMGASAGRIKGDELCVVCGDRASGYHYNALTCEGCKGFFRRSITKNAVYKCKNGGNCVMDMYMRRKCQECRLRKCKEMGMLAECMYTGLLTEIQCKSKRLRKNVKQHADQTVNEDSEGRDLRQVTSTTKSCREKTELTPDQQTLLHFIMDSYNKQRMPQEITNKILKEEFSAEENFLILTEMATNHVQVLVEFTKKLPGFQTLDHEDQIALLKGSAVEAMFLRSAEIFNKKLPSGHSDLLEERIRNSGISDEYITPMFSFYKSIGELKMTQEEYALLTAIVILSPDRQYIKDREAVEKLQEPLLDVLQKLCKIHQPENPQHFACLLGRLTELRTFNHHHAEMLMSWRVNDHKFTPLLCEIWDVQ
Myc proto-oncogene protein (Homo sapiens), sequence (P01106 whole entry, looked up, the tested form may be a part): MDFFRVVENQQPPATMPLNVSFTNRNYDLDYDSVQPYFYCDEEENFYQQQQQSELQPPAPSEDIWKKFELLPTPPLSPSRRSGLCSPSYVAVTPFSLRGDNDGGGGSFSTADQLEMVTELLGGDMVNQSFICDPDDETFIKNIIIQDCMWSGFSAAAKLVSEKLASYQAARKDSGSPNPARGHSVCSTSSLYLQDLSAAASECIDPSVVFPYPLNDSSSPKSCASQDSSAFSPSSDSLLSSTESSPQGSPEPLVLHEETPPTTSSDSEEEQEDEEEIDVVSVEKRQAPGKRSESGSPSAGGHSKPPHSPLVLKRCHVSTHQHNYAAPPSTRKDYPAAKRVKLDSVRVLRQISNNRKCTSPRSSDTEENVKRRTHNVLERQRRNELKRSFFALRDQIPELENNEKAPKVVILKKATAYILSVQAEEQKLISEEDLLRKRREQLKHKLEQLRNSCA
Oxysterols receptor LXR-alpha (Homo sapiens), sequence (Q13133 whole entry, looked up, the tested form may be a part): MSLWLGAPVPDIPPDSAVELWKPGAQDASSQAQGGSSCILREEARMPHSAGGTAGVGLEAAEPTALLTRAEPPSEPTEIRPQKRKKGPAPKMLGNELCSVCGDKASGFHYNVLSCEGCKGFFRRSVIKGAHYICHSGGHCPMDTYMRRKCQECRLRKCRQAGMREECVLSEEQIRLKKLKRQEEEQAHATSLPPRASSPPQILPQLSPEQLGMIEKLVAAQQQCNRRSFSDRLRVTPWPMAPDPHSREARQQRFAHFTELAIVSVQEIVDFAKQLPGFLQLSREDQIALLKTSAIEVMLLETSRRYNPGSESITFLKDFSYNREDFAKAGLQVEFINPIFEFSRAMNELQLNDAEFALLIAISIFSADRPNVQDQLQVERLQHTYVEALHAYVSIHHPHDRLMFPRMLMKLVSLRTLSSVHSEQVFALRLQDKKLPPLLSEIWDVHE
Nuclear receptor subfamily 4 group A member 2 (Homo sapiens), sequence (P43354 whole entry, looked up, the tested form may be a part): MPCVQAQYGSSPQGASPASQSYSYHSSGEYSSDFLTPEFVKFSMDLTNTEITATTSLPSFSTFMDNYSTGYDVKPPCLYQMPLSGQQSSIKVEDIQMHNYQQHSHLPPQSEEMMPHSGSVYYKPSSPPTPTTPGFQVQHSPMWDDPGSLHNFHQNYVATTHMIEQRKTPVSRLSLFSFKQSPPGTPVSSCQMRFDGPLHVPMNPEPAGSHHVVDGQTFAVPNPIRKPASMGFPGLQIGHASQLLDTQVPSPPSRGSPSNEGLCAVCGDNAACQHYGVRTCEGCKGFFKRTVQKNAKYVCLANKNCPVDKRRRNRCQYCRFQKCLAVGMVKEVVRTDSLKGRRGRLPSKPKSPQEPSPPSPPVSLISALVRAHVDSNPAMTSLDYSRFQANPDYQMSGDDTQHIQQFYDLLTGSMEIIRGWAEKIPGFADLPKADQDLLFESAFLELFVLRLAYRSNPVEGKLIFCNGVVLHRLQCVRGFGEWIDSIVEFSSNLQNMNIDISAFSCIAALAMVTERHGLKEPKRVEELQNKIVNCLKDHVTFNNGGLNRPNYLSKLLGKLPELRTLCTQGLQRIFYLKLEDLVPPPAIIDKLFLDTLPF
Transcriptional activator Myb (Homo sapiens), sequence (P10242 whole entry, looked up): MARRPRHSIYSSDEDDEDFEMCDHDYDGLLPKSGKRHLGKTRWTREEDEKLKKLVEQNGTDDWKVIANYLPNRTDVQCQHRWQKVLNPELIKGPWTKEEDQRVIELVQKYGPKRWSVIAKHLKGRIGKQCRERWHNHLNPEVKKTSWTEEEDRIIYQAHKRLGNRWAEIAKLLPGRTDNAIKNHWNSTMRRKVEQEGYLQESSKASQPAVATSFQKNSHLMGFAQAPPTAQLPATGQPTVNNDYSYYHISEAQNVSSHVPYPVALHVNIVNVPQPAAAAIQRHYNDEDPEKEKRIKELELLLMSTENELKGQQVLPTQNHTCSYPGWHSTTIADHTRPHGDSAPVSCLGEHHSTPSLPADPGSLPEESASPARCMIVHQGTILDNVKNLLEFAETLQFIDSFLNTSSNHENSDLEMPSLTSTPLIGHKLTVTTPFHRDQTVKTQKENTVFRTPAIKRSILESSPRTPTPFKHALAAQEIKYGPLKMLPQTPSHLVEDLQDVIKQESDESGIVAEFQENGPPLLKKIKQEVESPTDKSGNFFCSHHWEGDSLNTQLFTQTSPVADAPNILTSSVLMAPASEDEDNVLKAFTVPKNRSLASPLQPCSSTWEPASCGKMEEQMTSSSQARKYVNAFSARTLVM
Oxysterols receptor LXR-beta (Homo sapiens), sequence (P55055 whole entry, looked up, the tested form may be a part): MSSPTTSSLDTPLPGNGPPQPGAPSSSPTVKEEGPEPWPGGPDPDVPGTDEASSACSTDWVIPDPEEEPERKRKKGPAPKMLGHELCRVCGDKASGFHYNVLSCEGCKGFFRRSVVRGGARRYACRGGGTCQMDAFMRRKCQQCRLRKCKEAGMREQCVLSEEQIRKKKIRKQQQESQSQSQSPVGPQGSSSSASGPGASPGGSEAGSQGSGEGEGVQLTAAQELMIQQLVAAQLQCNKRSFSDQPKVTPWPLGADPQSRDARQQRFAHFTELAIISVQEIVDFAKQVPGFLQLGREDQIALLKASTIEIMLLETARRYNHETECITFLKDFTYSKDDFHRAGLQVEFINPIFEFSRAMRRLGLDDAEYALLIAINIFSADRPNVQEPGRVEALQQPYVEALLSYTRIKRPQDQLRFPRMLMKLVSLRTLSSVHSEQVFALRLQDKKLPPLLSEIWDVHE

Turning to `CC(C)=CC1C(C(=O)OCc2coc(Cc3ccccc3)c2)C1(C)C` (stereo not drawn), the outcome in assay [1], in assay [2], in assay [3], in assay [4], in [5] and in [6] was inactive. In addition, the call in [8], in assay [9], in assay [10], in assay [11], in assay [12] and in assay [15] was inactive. Besides, the result in [17] was inactive. The AC50 in [7] was 33.9 µM (active); in assay [13] it was 13.8 µM (active); in assay [14], 6.38 µM (active); in assay [16], 12 µM (active).
Take `CN=C=S`: the result in assay [1], in assay [3], in assay [4], in assay [5], in assay [6] and in [8] was inactive. The compound was called inactive in [9], in assay [10], in assay [11], in assay [12], in assay [18] and in [15]. In addition, the result in assay [16] and in [17] was inactive. Moreover, the results for the AC50 in assay [13] and in assay [14] were 13.8 µM (active) and 26.1 µM (active), respectively.
For `C=C(C)CN(CC)c1c([N+](=O)[O-])cc(C(F)(F)F)cc1[N+](=O)[O-]`, the result in assay [1], in assay [19], in assay [2], in assay [7], in [8] and in assay [9] was inactive. The outcome in [10], in assay [11], in assay [12], in assay [14], in [18] and in assay [15] was inactive. Moreover, the result in assay [16] and in assay [17] was inactive. For the same compound, the AC50 in assay [13] is 4.69 µM (active).
As to `COCc1cnc(C2=NC(C)(C(C)C)C(=O)N2)c(C(=O)O)c1` (stereo not drawn), the result in [1], in assay [2], in assay [3], in assay [5], in assay [6] and in assay [7] was inactive. In addition, the outcome in assay [8], in assay [9], in [10], in assay [11], in assay [13] and in assay [14] was inactive. In addition, the result in assay [15], in [16] and in [17] was inactive.
Take `CCOC(=O)C(C)OC(=O)c1cc(Oc2ccc(C(F)(F)F)cc2Cl)ccc1[N+](=O)[O-]` (stereo not drawn): the compound was called inactive in assay [1], in assay [2], in assay [4], in [5], in assay [8] and in [9]. Further, the compound was called inactive in assay [10], in assay [11], in assay [12], in [14], in assay [18] and in assay [15]. Moreover, the outcome in assay [17] was inactive. In addition, the AC50 was 17.2 µM (active) in assay [13] and 13.3 µM (active) in assay [16].
